Eight compounds from PubChem BioAssay (NCATS) can be followed below.

Test [1] is described as follows: AP1 Signaling Pathway (AID 357; active means well fitted curve in either direction with a large enough effect, not every such curve was filed as active;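 further: ME-180 reporter cells stimulated with EGF at its EC50 level; on the % scale 0 is the no-effect control and ±100 the full control effect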). To be noted: ME-180 AP-1-bla reporter, EGF-induced, beta-lactamase ratio, 5 h; at 7.69 µM (top of the series) unless noted. The method in brief: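 A ratiometric CCF4 readout (405 nm excitation; 460 and 530 nm emission) quantified AP-1-driven beta-lactamase in ME-180 cells after 5 h with compound and EC50 EGF; AC50 values were derived for activators and inhibitors.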

Test [2] concerns the target Cytochrome P450 1A2 (Homo sapiens) (UniProt P05177). The test can be described thus: p450-cyp1a2 (AID 410; calls by dose curve; further: potency means the concentration at half of the fitted maximal effect;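 on activity change, negative = inhibition: -100% = full effect of reference inhibitor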). The essentials:
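Human CYP1A2 (20nM) demethylated Luciferin-ME at its Km (100uM) in 100mM KPO4. After 10 min compound preincubation, NADPH regeneration ran the reaction 60 min at room temperature. Luciferin was read by luminescence, normalized to 57 uM furafylline.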

Test [3] can be described thus: NFAT Signaling Pathway (AID 444; active means well fitted curve in either direction with a large enough effect, not every such curve was filed as active;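 further: carbachol stimulus at about its EC50 of 1 µM final; on the % scale 0 is the no-effect control and ±100 the full control effect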). The note with it: Jurkat NFAT-bla M1, carbachol, beta-lactamase ratio, 5 h; at 7.69 µM (top of the series) unless noted. The method in brief:
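Jurkat cells with NFAT-driven β-lactamase reporter and co-expressed M1 receptor, stimulated with carbachol (final 1 uM, ~EC50), compound titration, 5 h at 37 °C. CCF4 loaded 1 h at RT; 460/530 nm ratio gave %activity and AC50.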

Test [4] in a line: Stat Signaling Pathway (AID 446; active means well fitted curve in either direction with a large enough effect, not every such curve was filed as active;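 further: ME-180 cervical cancer cells given 40 pM IL-6 alongside compound; SIE-controlled beta-lactamase reporter measured as 460/530 nm FRET emission ratio; on the % scale 0 is the no-effect control and ±100 the full control effect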). To be noted: ME-180 SIE beta-lactamase reporter, IL-6 stimulated, 5 h; at 7.69 µM (top of the series) unless noted. The method in brief: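 ME-180 SIE-bla cells; overnight plating; cpd + IL-6 40 pM, 5 h, 37 C; LiveBLAzer 2.5 h RT; 460/530 nm emission ratio. Normalized to 300 pM IL-6 and 125 nM JAK inhibitor controls.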
In test [5] the target is Glucocorticoid receptor (Homo sapiens) (UniProt P04150). The test can be described thus: GR-GFP Redistribution (AID 450;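 active means compounds whose dose series gives a full or clear partial fitted curve of increased nuclear translocation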; further: potency means the concentration at half of the fitted maximal effect). The note with it: U2OS GR-GFP nuclear translocation, laser cytometry, 2 h.
Glucocorticoid receptor (Homo sapiens), sequence (P04150 whole entry, looked up, the tested form may be a part): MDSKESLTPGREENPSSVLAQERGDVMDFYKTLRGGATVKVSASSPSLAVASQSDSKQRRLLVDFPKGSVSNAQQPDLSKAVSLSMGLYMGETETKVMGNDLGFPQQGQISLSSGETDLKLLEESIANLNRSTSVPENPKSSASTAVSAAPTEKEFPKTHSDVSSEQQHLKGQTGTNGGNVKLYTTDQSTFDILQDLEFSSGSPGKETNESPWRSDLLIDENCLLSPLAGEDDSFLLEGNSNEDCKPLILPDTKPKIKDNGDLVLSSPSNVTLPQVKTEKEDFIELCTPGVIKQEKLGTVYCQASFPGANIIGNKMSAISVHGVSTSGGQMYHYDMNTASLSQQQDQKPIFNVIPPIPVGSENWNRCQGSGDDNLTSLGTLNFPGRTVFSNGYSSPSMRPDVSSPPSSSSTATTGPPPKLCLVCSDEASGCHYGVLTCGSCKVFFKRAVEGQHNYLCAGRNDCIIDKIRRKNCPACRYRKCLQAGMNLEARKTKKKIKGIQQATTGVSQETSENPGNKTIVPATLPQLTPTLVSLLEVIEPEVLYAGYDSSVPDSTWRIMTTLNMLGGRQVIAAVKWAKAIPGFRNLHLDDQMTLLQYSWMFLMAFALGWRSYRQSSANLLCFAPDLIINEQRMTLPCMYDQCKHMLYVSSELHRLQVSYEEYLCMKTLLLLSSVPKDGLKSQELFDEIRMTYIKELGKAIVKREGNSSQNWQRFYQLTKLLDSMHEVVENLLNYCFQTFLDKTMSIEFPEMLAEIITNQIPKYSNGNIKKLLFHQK
The target is the same in test [6]. The test can be described thus: GR-EFC Redistribution (AID 451; calls by dose curve; further: potency means the concentration at half of the fitted maximal effect). The note with it: CHO-K1 GR-EFC translocation, beta-gal luminescence, 2 h. The method in brief: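 CHO-K1 cells expressing nuclear EA and GR-ED fragments of b-gal; compounds titrated up to 46 uM final, 2 h at 37 C. GR nuclear translocation read as complemented b-gal luminescence after 1 h RT detection.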

Test [7] concerns the target 3',5'-cyclic-AMP phosphodiesterase 4B (Homo sapiens) (UniProt Q07343). The test can be described thus: qHTS Assay for Inhibitors of PDE-IV (AID 607; active means well fitted activation curve with a large enough effect in the main read-out, with a control signal flat, not every such curve was filed as active; further: % of control where 0% means no effect). The method in brief: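 ACTOne HEK293 cells carry a modified cAMP-gated CNG channel and express endogenous PDE4; plated 1000 cells/well, compounds up to 22.9 uM final. Membrane-potential dye fluorescence (ex 535/em 590) was read; parental cells received 10 uM forskolin + 100 uM RO 20-1724.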

A short description of test [8]: qHTS Assay for Identification of Small Molecule Antagonists for NFkB Signaling Pathway (AID 895; active means well fitted inhibition curve with a large enough effect in the signal ratio, with a control signal flat, not every such curve was filed as active; the % refers to the signal ratio; further: on the % scale 0 is the no-effect control and ±100 the full control effect). The method in brief: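 ME-180 NFkB-bla cells (beta-lactamase under NFkB response element), plated overnight, treated with compound then 10 pM TNF alpha (about EC50) for 5 hrs at 37 C. LiveBLAzer FRET read at 460/530 nm emission, 405 nm excitation.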
For test [9], the target named is Muscarinic acetylcholine receptor M1 (Rattus norvegicus) (UniProt P08482). Description: qHTS Assay for Antagonists of Acetylcholine Muscarinic M1 Receptor: Kinetic Measurement of Intracellular Calcium Response (AID 943). Further: nearly all actives have a fitted effect of over 75% in size. Further: potency means the concentration at half of the fitted maximal effect.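 On activity change, negative = inhibition: Fluo-4 calcium signal as peak divided by basal fluorescence over 4 min.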 The essentials:
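CHO cells stably expressing rat M1 were loaded with no-wash Fluo-4 dye for 1 h at 37C, pre-incubated 10 min with compound, then challenged with EC80 carbachol (100 nM final); kinetic calcium read 4 min, peak/basal ratio.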
Background: qHTS replaces the single test concentration by a dilution series.

Test [10] shares this target. Description: qHTS Assay for Antagonists of Acetylcholine Muscarinic M1 Receptor: Measurement of IP-One Response (AID 944). Further: nearly all actives have a fitted effect of over 75% in size. The method in brief: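 CHO cells expressing rat M1 receptor, recovered overnight, were pre-incubated 10 min with compound, then stimulated 30 min with carbachol at EC80 (200 nM) in LiCl-containing buffer, pH 7.4. IP1 accumulation was read by HTRF (620/665 nm).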

For test [11], the target named is Pyruvate kinase (Leishmania mexicana) (UniProt Q27686). Description: qHTS Validation Assay for Inhibitors of Leishmania Mexicana Pyruvate Kinase (AID 945).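 Further: 0% = DMSO only neutral control wells.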 The method in brief: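 The enzyme is a highly purified E451W mutant of LmPYK used at 0.2 nM. It converts 0.5 mM PEP and 0.1 mM ADP over 1 h at room temperature; product ATP is quantified by luciferase luminescence relative to DMSO controls.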
Pyruvate kinase (Leishmania mexicana), sequence (Q27686 2-499 E452W): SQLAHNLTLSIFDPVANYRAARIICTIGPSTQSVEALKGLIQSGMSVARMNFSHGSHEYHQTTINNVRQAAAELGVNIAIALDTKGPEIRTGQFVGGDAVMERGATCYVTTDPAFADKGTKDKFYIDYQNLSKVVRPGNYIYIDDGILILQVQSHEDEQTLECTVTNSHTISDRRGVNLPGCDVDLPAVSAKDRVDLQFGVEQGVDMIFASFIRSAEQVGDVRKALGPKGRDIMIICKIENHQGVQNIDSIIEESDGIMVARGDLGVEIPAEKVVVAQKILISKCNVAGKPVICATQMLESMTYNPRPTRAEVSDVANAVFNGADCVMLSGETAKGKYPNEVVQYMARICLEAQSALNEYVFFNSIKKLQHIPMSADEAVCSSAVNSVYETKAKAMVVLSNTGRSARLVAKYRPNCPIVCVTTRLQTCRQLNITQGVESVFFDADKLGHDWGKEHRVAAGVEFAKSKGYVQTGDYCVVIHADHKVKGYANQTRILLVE

The target in test [12] is Pyruvate kinase PKM (Homo sapiens) (UniProt P14618). The test can be described thus: qHTS Assay for Activators of Human Muscle Pyruvate Kinase (AID 954; active means well fitted curve in the direction sought with a large enough effect, not every such curve was filed as active;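 further: 0% = uninhibited enzyme and -100% = no enzyme or full thiadiazolimine inhibition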). The essentials:
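Luminescence from a luciferase ATP-detection/stop reagent reported PKM2 activity. Reactions contained 0.1 nM purified human enzyme, 0.5 mM PEP, 0.1 mM ADP and 7 mM MgCl2 at pH 7.2, run 1 h at RT.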

Test [13] has as its target Alpha-galactosidase A (Homo sapiens) (UniProt P06280). The test can be described thus: Counterscreen for Glucocerebrosidase Inhibitors: qHTS Assay for Human alpha-Galactosidase at pH 4.5 (AID 992). Further: 0% is about no effect. The essentials: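 Enzyme at 2 nM final was combined with compound (0.7 nM to 77 uM) and 80 uM 4-methylumbelliferyl alpha-D-galactopyranoside in 50 mM citric acid, 0.005% Tween-20, pH 4.5. After 20 min at room temperature, fluorescence was read (Ex 365/Em 440 nm); AC50 came from Hill fits.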
(Counterscreens check selectivity or assay interference.)

The target in test [14] is alpha-glucosidase (Oryza sativa, rice) (UniProt Q653V4). The test can be described thus: Counterscreen for Glucocerebrosidase Inhibitors: qHTS Assay for Rice alpha-Glucosidase at pH 5.0 (AID 997).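 Further: 0% = full activity with enzyme and -100% = basal without enzyme.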 The essentials: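 Rice alpha-glucosidase (4 nM final) with 400 uM 4-methylumbelliferyl-alpha-D-glucopyranoside in citrate buffer pH 5.0, 20 min at room temperature, stopped at pH 10; fluorescence 365/440 nm, compounds 0.7 nM–77 uM, AC50 from Hill fits.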

Test [15] addresses Guanine nucleotide-binding protein G(i) subunit alpha-1 (Homo sapiens) (UniProt P63096). The test can be described thus: qHTS Assay for Inhibitors of RGS12 GoLoco Motif Activity (Green Fluorophore) (AID 879).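 Further: 0% = labeled peptide with Gαi1 and full inhibition = labeled peptide alone without protein; negative values mean loss of peptide binding seen as reduced polarization.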 The essentials: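 Fluorescence polarization assay: 50 nM Gαi1 with 10 nM FITC-labeled RGS12 GoLoco peptide in 10 mM Tris pH 7.5, 150 mM NaCl, 0.1 mM GDP, 0.05% NP40, 10 min at room temperature with compound.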

Test [16] concerns the target Cytochrome P450 2D6 (Homo sapiens) (UniProt P10635). The test can be described thus: qHTS Assay for Inhibitors and Substrates of Cytochrome P450 2D6 (AID 891).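 Further: luciferin methyl ether substrate demethylated by CYP2D6 with NADPH regeneration; on the % scale 0 is the no-effect control and ±100 the full control effect; nearly all actives have a fitted effect of over 60% in size.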 The method in brief:
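Human CYP2D6 (5 nM) with 30 uM Luciferin-ME EGE (at Km) in 100 mM KPO4, compound preincubated 10 min, then NADPH regeneration system for 60 min at room temperature. Luciferin read by luminescence; normalized to 1.43 uM quinidine.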

For test [17], the target named is Cytochrome P450 2C19 (Homo sapiens) (UniProt P33261). Description: qHTS Assay for Inhibitors and Substrates of Cytochrome P450 2C19 (AID 899). Further: on the % scale 0 is the no-effect control and ±100 the full control effect; nearly all actives have a fitted effect of over 60% in size. The method in brief:
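Luminescent read-out of luciferin formed from Luciferin-H EGE (10uM, equal to KM). Enzyme 5nM in 50mM KPO4; compound added, 10 min at 37C, then NADPH regenerating system for 60 min at 37C. Full inhibition defined by 57uM ketoconazole.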

A short description of test [18]: qHTS Assay for Identification of Small Molecule Agonists for Thrombopoietin (TPO) Signaling Pathway (AID 917). Further: on the % scale 0 is the no-effect control and ±100 the full control effect. The method in brief: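 Reporter: GpIIb promoter–luciferase in murine Ba/F3 expressing human TPO receptor. Pre-starved of IL-3 overnight; compounds with 26 pM TPO, 24 hrs, 37 C/5% CO2; luminescence read.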
Test [19] has as its target Mitogen-activated protein kinase 10 (Mus musculus) (UniProt Q61831). The test can be described thus: JNK3 AlphaScreen Assay (AID 530; active means well fitted curve in either direction with a large enough effect, not every such curve was filed as active). The method in brief: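 qHTS format: compounds tested as titrations against IL-1beta/TNF-alpha-activated HepG2 lysate JNK3 with biotin-GST-cJun substrate and 10 uM ATP at room temperature. Loss of anti-phospho-cJun AlphaScreen signal indicates inhibition.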

The target of test [20] is Cytochrome P450 3A4 (Homo sapiens) (UniProt P08684). The test can be described thus: qHTS Assay for Activators of Cytochrome P450 3A4 (AID 885). Further: nearly all actives have a fitted effect of over 65% in size. The method in brief: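 20nM CYP3A4 + 25uM Luciferin-PPXE (=KM), 200mM KPO4; cpd 10 min RT; NADPH regen, 60 min RT; stop w/ detection buffer, 20 min; luminescence. Normalized to 57 uM ketoconazole.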

The structures appear in SMILES notation. Several values for one entry are separate records, joined by “and”; a condition that tells them apart may be missing. Equal entries are not always repeated. Unmarked numbers belong to inactive results. Inconclusive results are not listed. Activity calls are given as the source filed them. Unless noted, the call rests on the fitted dose curve; in most records, active means well fitted curve in the direction sought with a large enough effect; inconclusive means small, poorly fitted or top-dose-only effect, or another doubt; inactive means no such curve, though single readings can be large; an effect the other way counts as inactive or inconclusive.

Muscarinic acetylcholine receptor M1 (Rattus norvegicus), sequence (P08482 whole entry, looked up): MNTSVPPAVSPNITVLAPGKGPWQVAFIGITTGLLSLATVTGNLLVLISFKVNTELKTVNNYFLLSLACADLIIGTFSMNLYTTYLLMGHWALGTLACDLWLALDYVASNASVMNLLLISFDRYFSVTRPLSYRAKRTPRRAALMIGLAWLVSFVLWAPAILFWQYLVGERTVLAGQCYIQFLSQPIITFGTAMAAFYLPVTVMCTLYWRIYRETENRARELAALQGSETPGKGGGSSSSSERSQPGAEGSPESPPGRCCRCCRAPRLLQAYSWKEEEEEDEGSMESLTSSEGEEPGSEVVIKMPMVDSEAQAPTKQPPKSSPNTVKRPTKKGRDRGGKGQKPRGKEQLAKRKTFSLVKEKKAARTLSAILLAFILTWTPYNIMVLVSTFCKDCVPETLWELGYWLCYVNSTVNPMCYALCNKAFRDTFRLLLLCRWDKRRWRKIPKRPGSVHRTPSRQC
Cytochrome P450 2D6 (Homo sapiens), sequence (P10635 whole entry, looked up): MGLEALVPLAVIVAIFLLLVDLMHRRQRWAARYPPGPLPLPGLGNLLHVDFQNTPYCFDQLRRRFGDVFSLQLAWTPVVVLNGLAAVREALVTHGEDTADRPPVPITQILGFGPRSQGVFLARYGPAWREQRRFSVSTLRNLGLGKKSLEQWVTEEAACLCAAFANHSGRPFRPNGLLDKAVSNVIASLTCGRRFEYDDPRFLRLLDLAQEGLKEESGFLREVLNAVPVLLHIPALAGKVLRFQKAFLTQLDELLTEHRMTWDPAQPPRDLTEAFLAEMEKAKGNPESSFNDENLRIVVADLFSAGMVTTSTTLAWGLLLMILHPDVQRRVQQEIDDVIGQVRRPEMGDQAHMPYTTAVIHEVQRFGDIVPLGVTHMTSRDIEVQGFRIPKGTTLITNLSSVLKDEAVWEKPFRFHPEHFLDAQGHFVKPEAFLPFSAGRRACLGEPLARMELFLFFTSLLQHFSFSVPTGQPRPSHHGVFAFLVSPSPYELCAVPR
Cytochrome P450 1A2 (Homo sapiens), sequence (P05177 whole entry, looked up): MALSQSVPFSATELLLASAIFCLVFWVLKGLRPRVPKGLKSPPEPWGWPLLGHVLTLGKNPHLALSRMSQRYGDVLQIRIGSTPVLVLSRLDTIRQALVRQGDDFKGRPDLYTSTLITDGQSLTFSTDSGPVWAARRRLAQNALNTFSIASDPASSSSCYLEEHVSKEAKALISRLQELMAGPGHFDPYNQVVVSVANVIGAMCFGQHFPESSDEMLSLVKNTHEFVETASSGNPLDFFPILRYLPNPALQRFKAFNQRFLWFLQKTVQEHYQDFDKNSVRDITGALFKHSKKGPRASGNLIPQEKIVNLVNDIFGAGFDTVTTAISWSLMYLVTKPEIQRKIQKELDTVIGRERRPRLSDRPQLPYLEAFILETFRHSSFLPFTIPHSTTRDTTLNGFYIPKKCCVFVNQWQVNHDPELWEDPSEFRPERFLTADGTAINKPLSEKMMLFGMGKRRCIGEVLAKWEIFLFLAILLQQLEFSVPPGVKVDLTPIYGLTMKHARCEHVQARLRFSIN
Alpha-galactosidase A (Homo sapiens), sequence (P06280 whole entry, looked up): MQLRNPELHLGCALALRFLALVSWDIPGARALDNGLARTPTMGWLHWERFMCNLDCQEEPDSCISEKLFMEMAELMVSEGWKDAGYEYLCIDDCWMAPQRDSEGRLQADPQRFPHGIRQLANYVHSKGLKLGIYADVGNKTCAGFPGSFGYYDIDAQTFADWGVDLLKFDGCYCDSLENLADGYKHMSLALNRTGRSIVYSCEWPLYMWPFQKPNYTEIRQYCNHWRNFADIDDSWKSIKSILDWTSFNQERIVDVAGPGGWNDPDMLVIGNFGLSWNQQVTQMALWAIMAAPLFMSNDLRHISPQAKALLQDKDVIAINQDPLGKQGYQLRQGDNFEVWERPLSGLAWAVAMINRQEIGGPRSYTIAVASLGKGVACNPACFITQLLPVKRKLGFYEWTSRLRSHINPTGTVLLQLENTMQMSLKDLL
3',5'-cyclic-AMP phosphodiesterase 4B (Homo sapiens), sequence (Q07343 whole entry, looked up): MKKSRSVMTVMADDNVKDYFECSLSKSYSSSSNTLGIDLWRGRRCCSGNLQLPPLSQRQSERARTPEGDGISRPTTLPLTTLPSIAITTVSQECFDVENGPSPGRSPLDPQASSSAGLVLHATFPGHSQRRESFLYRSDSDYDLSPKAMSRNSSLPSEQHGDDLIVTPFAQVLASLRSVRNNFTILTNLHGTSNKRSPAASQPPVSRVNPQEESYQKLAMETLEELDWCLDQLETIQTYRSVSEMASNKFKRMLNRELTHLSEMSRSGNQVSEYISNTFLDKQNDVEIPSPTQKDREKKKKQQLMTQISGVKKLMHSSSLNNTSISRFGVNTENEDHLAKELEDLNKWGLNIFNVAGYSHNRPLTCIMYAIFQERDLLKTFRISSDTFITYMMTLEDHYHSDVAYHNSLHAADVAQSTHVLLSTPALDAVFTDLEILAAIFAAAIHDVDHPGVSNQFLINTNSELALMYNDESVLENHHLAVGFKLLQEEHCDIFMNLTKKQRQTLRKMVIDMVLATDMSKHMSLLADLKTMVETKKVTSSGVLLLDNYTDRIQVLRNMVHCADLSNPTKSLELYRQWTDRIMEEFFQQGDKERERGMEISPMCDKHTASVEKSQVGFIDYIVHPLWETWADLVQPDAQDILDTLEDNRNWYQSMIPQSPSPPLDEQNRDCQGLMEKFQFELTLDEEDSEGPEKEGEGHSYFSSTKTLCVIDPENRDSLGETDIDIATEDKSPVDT
Cytochrome P450 2C19 (Homo sapiens), sequence (P33261 whole entry, looked up): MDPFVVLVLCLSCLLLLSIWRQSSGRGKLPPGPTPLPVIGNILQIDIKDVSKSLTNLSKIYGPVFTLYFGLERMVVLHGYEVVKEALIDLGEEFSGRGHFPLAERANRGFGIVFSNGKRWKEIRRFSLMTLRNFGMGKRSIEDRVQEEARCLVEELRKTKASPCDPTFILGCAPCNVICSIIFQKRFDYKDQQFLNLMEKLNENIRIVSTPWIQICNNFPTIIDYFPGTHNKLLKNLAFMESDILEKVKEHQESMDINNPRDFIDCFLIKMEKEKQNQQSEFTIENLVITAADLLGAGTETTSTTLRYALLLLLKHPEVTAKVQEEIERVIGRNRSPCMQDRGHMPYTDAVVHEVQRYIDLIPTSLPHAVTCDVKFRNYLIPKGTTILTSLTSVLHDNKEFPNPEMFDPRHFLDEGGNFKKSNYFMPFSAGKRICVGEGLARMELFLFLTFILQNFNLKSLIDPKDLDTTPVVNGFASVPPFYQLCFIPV
Pyruvate kinase PKM (Homo sapiens), sequence (P14618 whole entry, looked up): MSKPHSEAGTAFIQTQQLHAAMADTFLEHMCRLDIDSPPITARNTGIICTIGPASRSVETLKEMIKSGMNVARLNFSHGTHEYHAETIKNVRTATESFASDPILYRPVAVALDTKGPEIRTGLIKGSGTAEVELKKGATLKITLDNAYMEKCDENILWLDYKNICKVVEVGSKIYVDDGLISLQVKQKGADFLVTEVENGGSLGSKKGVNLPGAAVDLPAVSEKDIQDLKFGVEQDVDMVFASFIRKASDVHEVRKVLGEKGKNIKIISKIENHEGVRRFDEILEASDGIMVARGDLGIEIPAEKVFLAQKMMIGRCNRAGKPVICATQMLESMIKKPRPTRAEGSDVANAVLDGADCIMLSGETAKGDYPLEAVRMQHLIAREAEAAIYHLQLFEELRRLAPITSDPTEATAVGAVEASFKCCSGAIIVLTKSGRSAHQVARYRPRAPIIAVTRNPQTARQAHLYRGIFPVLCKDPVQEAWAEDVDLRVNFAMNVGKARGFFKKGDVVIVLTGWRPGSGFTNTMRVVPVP

Take `CC(C)[C@H]1C(=O)C(C(N)=O)=C(O)[C@]2(O)C(=O)C3=C(O)c4c(O)ccc(N(C)C)c4C[C@H]3C[C@@H]12`: the activity change, negative = inhibition in test [1] is 0.478% [at 38 µM]; in [3], 8.64% [at 38 µM]. The Potency result in test [2], in test [7], in test [8], in [9], in [10] and in [14] was “inactive” in each case. In addition, the activity, negative = inhibition in test [4] is 1.38% [at 38 µM]. The Potency in [5] and in test [6] was more than 46 µM each time. Besides, the call in test [11], in test [12] and in test [13] was inactive.

Take `O=C(O)[C@H]1C[C@H](C(=O)O)N1`: the activity change, negative = inhibition is -0.354% [at 38 µM] and 2.92% [at 38 µM] in test [1]; 3.19% [at 38 µM] and 0.467% [at 38 µM] in test [3]. For the same compound, the Potency result in test [2], in test [7], in test [16], in test [17], in test [9] and in test [10] was “inactive” each time. Besides, in [14], the Potency entry is “inactive”. In addition, the activity, negative = inhibition in test [4] is -10.2% [at 38 µM]. Moreover, the Potency in test [5] and in test [6] was more than 46 µM each time. The compound was called inactive in test [15], in test [18], in [11], in test [12] and in [13].

`O=C(O)/C=C\[C@H](O)c1ccc(Cl)cc1`: the activity change, negative = inhibition in [1] is 1.29% [at 38 µM]; in [3], 8.91% [at 38 µM]. In addition, the Potency entry in test [2], in test [19], in test [8], in [9] and in [14] was “inactive” in each case. Also, the activity, negative = inhibition in test [4] was -1.2% [at 38 µM]. The Potency in test [5] was more than 46 µM. In addition, the outcome in test [15], in test [18], in test [11] and in test [13] was inactive.

On to `N[C@H](CS(=O)O)C(=O)O`, for which the activity change, negative = inhibition in [1] is 9.5% [at 38 µM]; in test [3] it was 10.5% [at 38 µM]. For the same compound, the Potency result in test [2], in test [7], in test [16] and in [17] was “inactive” in each case. In test [4], the activity, negative = inhibition is 17.2% [at 38 µM]. For the same compound, the Potency in test [5] and in [6] was more than 46 µM each time.

Consider `O=C1C=C(Nc2nc(C(=O)O)cc(=O)[nH]2)c2ccccc2C1=O`, for which the figures for the activity change, negative = inhibition in test [1], in test [2] and in test [3] were -3.21%, -15.8% [at 2.29 µM] and 7.2%, respectively. In addition, the activity, negative = inhibition in test [4] is 1.38%. In addition, in [5], the Potency was more than 46 µM. In addition, the Potency entry in [19] and in test [7] was “inactive” each time.

Regarding `Nc1nc(SCc2ccc([N+](=O)[O-])cc2)c2ncn([C@@H]3O[C@@H](CO)[C@@H](O)[C@H]3O)c2n1`, the activity change, negative = inhibition was -11.9% [at 38 µM] in [1] and 0.367% [at 38 µM] in [3]. The Potency entry in [2], in test [7], in test [20], in [8] and in test [14] was “inactive” each time. The activity, negative = inhibition in test [4] was -17% [at 38 µM]. Besides, the results for the Potency in test [5], in test [6] and in [9] were more than 46 µM, more than 46 µM and 25.1 µM (active), respectively. In addition, the result in test [18], in test [11] and in test [13] was inactive.

Regarding `CCCCCCCCCCCCC/C=C\[C@H](O)[C@H](N)CO`, the activity change, negative = inhibition in test [1] is 27.4% [at 38 µM]; in test [3], 1.11% [at 38 µM]. Further, the Potency in test [2] was 31.6 µM (active); in test [5] it was more than 46 µM; in test [6] it was more than 46 µM. Also, in test [4], the activity, negative = inhibition was -6.68% [at 38 µM]. Besides, the Potency entry in test [7] and in test [17] was “inactive” in each case.

With `CNc1ncnc2c1ncn2[C@H]1C[C@@H](OP(=O)(O)O)[C@H](COP(=O)(O)O)O1`, the figures for the activity change, negative = inhibition in [1] and in test [3] were -5.54% [at 38 µM] and 5.84% [at 38 µM], respectively. The Potency entry in test [2], in test [7] and in test [10] was “inactive” in each case. Moreover, the activity, negative = inhibition in [4] was -2.5% [at 38 µM]. Moreover, the Potency in test [5] and in [6] was more than 46 µM in each case. In addition, the call in test [18], in test [11] and in test [13] was inactive.
